Vif imaging = inhibitors of HIV Vif; HEK293T cells, Vif self-association by quenched fluorescence, imaging, 24 h; inhibition, % at 7.49 µM; 340,000 tested, 0.35% active; in the data active means inhibition above about 50%, passing the limit was not always enough
SKN-1 block = blocks SKN-1 activity in C. elegans. C. elegans VP596 Pgst-4::GFP/RFP ratio, acrylamide-induced, 24 h. inhibition, % at 21.8 µM. 360,000 tested, 0.49% active;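 active means interference check ratio from 0.5 to 1.5 plus GFP to RFP signal ratio inhibition reaching or exceeding a fixed threshold, cut at about 30% in these data, passing the limit was not always enough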
NadD block = blocks S. aureus nicotinate mononucleotide adenylyltransferase. purified NadD enzyme, colorimetric absorbance read-out. inhibition, % at 20 µM. 360,000 tested, 0.78% active; in the data active means inhibition above about 26%
GRIN3A LBD mod = NR3A (human) ligand-binding domain modulation; NR3A LBD differential scanning fluorimetry, Tm shift; 0% = protein alone, 100% = glycine-bound protein; Tm shift relative to glycine control, % at 25 µM; 340,000 tested, 2.5% active; AID 1259313;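 active means melting temperature shift of at least 10% of the positive control shift, at one fixed dose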
SMARCA2 act = SMARCA2 function activation, primary screen | 370,000 tested, 1% active | MG213 cells, MMTV-luciferase reporter, dexamethasone, overnight | activation, % at 9.1 µM; in the data active means activation above about 7.8%;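 further: 0% = vehicle wells and 100% = reference activator wells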
esBAF inh = blocks esBAF chromatin remodeling in mouse ES cells. 350,000 tested, 2% active. AID 602393. reporter increase, % at 12.5 µM. Bmi1-luciferase knock-in reporter, 24 h; 100% = twice the neutral-well signal; in the data active means activation above about 40%;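 further: 0% = median of the plate's neutral control wells and 100% = double that signal; a rise in the Bmi1 reporter signal indicates esBAF inhibition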
NadD conf = NadD (S. aureus) inhibition, single concentration confirmation; AID 624309; 2,000 tested, 13% active; inhibition, % at 20 µM; purified S. aureus NadD, colorimetric enzyme assay; shares compounds with NadD block; in the data active means inhibition mostly above about 42%, no sharp cut-off; inactive means mostly below about 42%
* = called active by the depositor; i = inactive; . = no result shown. Compounds with a hit are over-represented: about 5.2% of the library has one in this group of screens.

SMILES | Vif imaging | SKN-1 block | NadD block | GRIN3A LBD mod | SMARCA2 act | esBAF inh | NadD conf
CCOC(=O)c1sc2nc3c(SCCC#N)cc(C(=O)c4cc(F)ccc4O)cn3c(=O)c2c1C | -2 | 4 | 33* | 6 | -1 | 1 | -8
COc1ccccc1/C=N/NC(=S)NCc1ccco1 | -5 | -1 | 0 | 0 | -6 | . | .
O=C(OCc1c(Cl)cccc1Cl)c1ccccn1 | -7 | 19 | -1 | -1 | -5 | 5 | .
Cc1c(/C=N/NC(=O)CNc2ccccc2)c2ccccn2c1C(=O)c1ccc(Cl)cc1 | -8 | 4 | 36* | 6 | -2 | . | 17
COC(=O)[C@H]1[C@H](CO)[C@H]2Cn3c(ccc(/C=C/c4ccccc4)c3=O)[C@H]2N1C(=O)C1CCCC1 | . | . | . | . | . | 6 | .
C[C@H](CO)N1C[C@H](C)[C@@H](CN(C)S(=O)(=O)c2ccccc2)Oc2ccc(NC(=O)Nc3ccc(F)cc3)cc2C1=O | . | . | . | . | . | -1 | .
COc1cccc(-c2cnc3c(c2)C(=O)N([C@@H](C)CO)C[C@@H](C)[C@@H](CN(C)C(=O)CN(C)C)O3)c1 | . | . | . | . | . | -10 | .
Cn1c(=O)[nH]c(=O)c2c1[nH]c(=S)n2CCCc1ccccc1 | -2 | 8 | 32* | -1 | 1 | -12 | 21
Cc1ccc(Cl)cc1N1CCN(S(=O)(=O)c2ccc3c(c2)CC(=O)N3C)CC1 | -7 | -4 | 29* | -3 | -1 | 0 | 10
CO[C@@H]1CN(C)C(=O)c2ccc(NC(=O)Cc3ccccc3)cc2OC[C@H](C)NC[C@@H]1C | . | . | . | . | . | 0 | .
Cc1ccc(C(=O)c2oc3ccccc3c2NC(=O)c2cc(-c3ccccc3O)n[nH]2)cc1 | 3 | 8 | 34* | 31* | 7 | . | 5
CNc1ccc(Br)cc(C(=O)/C=C/c2cccc(Cl)c2Cl)c1=O | -3 | 3 | 49* | 5 | -3 | . | 16
O=C(CC(F)(F)F)N1C[C@@H]2[C@H](c3ccccc31)[C@H](CO)N2C(=O)C1CC1 | . | . | . | . | . | -3 | .
C[C@@H]1CN([C@@H](C)CO)C(=O)c2cc(NC(=O)C3CC3)ccc2O[C@@H]1CN(C)C(=O)Nc1ccccc1 | . | . | . | . | . | -3 | .
CN1c2ccc(C3=CCCCC3)cc2[C@H]2[C@H](CCN2C(=O)Cc2ccccn2)[C@@H]1CO | . | . | . | . | . | 6 | .
COC(=O)c1cccc(CN2C(=O)C(C)Sc3ccc(C)cc32)c1 (centres undefined) | -16 | 11 | -5 | . | -2 | 17 | .
C[C@H](CO)N1C[C@H](C)[C@H](CN(C)C(=O)Cc2ccccc2)Oc2ncc(-c3cncnc3)cc2C1=O | . | . | . | . | . | -3 | .
CN(Cc1ccccc1)C(=O)NC1CCCCC1 | 1 | -8 | 1 | -1 | -1 | 14 | .
O=C(Nc1nc2cc(Cl)ccc2s1)C1CCCN(S(=O)(=O)c2cccc3cccnc23)C1 (centres undefined) | -28 | 18 | 36* | 0 | . | -5 | 11
Cc1ccccc1NC(=O)c1ccc(NS(=O)(=O)c2cc(C(C)(C)C)cc(C)c2C)cc1 | -12 | 5 | 41* | 13* | -4 | . | 26
COc1ccccc1Nc1ncc(-c2cccs2)s1 | 2 | 10 | 40* | 0 | 6 | 54* | 18
O=C1c2ccccc2C(=O)N1CCc1c(-c2[nH]c3ccccc3c2CCN2C(=O)c3ccccc3C2=O)[nH]c2ccccc12 | . | -4 | 31* | 1 | 0 | 6 | 3
CC(C)(C)S(=O)N1Cc2cc(C(=O)Nc3ccc(-c4ccccc4)cc3)nc(-c3cccc(-c4cc5ccccc5o4)c3)c2[C@@H]1CCO (some centres undefined) | . | 3 | 35* | . | -1 | -4 | 1
C[C@H]1CCCCO[C@@H](CN(C)Cc2ccc(C(F)(F)F)cc2)[C@@H](C)CN([C@@H](C)CO)C(=O)c2cc(NS(=O)(=O)c3cn(C)cn3)ccc2O1 | . | . | . | . | . | -3 | .
CCOc1cc(/C=N/Nc2nc(Nc3ccccc3)nc(N3CCCCC3)n2)ccc1OCC(=O)O | 3 | 3 | 33* | 1 | -4 | -1 | 20
C[C@H](CO)N1C[C@H](C)[C@H](CN(C)S(=O)(=O)c2cn(C)cn2)Oc2ncc(C#Cc3ccc(F)cc3)cc2C1=O | . | . | . | . | . | 5 | .

Source: PubChem (several laboratories)
